In PubChem BioAssay (NCATS):
“And” between values parts separate entries of the source, which are not always exact repeats. Equal values may be shown once. Results filed as inconclusive are left out. Where a call stands in place of a potency, no number is given. Unmarked numbers belong to inactive results. The source made the active and inactive calls. Calls follow the shape of the dose curve; as a rule, active = well fitted curve in the direction sought with a large enough effect; inconclusive = small, poorly fitted or top-dose-only effect, or another doubt; inactive = no such curve, though single readings can be large; an effect the other way counts as inactive or inconclusive.

Assays:
[1] = target: Cellular tumor antigen p53 (Homo sapiens) (UniProt P04637); test: Primary qHTS for small molecule compounds that upregulate eGFP-tagged delta133p53alpha (in N-terminal) cells. (AID 2060322); settings: NCI-H358 eGFP-delta133p53alpha fluorescence, 24 h; activation: stronger effect = higher value;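 also: cells pre-induced with doxycycline then dosed without doxycycline; series mostly up to about 56 µM; nearly all actives have a fitted effect of over 75% in size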
Sequence of Cellular tumor antigen p53 (Homo sapiens) (P04637 whole entry, looked up): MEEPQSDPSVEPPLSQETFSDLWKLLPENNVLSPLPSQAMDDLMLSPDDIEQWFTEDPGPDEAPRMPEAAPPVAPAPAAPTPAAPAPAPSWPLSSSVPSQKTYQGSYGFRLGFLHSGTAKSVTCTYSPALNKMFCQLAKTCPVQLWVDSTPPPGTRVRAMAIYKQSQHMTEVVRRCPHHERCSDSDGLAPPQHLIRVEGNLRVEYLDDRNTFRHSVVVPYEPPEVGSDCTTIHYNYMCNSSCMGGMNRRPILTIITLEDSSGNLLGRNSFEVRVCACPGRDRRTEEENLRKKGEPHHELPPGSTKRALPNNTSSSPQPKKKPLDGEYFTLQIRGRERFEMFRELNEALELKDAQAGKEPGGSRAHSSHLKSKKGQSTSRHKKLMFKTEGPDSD
In short: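 NCI-H358 cells pre-induced 24 h with 10 ng/ml doxycycline for eGFP-delta133p53alpha, plated dox-free and exposed 24 h at 37C to titrated compounds. Fixed, Hoechst-stained; gated GFP peak intensity by laser scanning cytometry, normalized to DMSO (0%) and 57.5 uM 5-azacytidine (100%).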

[2] = target: Aldehyde dehydrogenase, mitochondrial (Homo sapiens) (UniProt P05091); test: qHTS for Inhibitors of the Aldehyde Dehydrogenase Family (ALDH2) Primary screen (AID 2061308); also: nearly all actives have a fitted effect of over 55% in size
[3] = target: Retinaldehyde dehydrogenase 3 (Homo sapiens) (UniProt P47895); test: qHTS for Inhibitors of the Aldehyde Dehydrogenase Family (ALDH1A3) Primary screen (AID 2061315)
[4] = BET inhibitor-based combinations targeting novel dependencies in MECOM-rearranged (r) AML: SET-2 cell line (AID 2202231); settings: SET-2 AML cells viability, CellTiter-Glo luminescence, 48 h; viability: stronger effect = lower value, series mostly up to about 46 µM; also: nearly all actives have a fitted effect of over 35% in size
In short: (§1)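 Readout: CellTiter-Glo luminescence. Exposure: 48 h, 11 concentrations, 500 cells/well. Metric: AUC and within-line Z-AUC after DMSO/empty-well normalization.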

[5] = BET inhibitor-based combinations targeting novel dependencies in MECOM-rearranged (r) AML: MV-4-11 cell line (AID 2202233); also: nearly all actives have a fitted effect of over 45% in size; also: potency is read from the fitted curve at half-maximal effect
In short: (§2)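 Seeding density was 500 cells/well, and drug exposure lasted 48 hr under standard culture conditions. Read-out used CellTiter-Glo reagent with a 15 min room-temperature incubation before luminescence measurement; AUC and Z-AUC summarize the normalized responses.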

[6] = BET inhibitor-based combinations targeting novel dependencies in MECOM-rearranged (r) AML: UCSD-AML1 cell line (AID 2202235); also: nearly all actives have a fitted effect of over 40% in size; also: potency is read from the fitted curve at half-maximal effect
In short: as §2

[7] = BET inhibitor-based combinations targeting novel dependencies in MECOM-rearranged (r) AML: AML-191 cell line (AID 2202236; also: nearly all actives have a fitted effect of over 35% in size)
In short: as §1

[8] = BET inhibitor-based combinations targeting novel dependencies in MECOM-rearranged (r) AML: AML-194 cell line (AID 2202237; also: nearly all actives have a fitted effect of over 40% in size)
In short: as §1

| SMILES | activation [1] | Potency [2] | Potency [3] | viability [4] [%] | Potency [5] | Potency [6] | Potency [7] | Potency [8] |
| --- | --- | --- | --- | --- | --- | --- | --- | --- |
| COc1ccccc1[C@H](c1cccc2ccccc12)[C@@](C)(C#N)C(=O)N1CCC(c2cccc(C(F)(F)F)c2)CC1 | 0.109% | inactive | inactive | 110 | 5.25 µM (active) | inactive | inactive |  |
| CN(C)CC(C)(C)CNc1nn2c(-c3ccccc3)nnc2cc1C1CCC1 | -1.72% and 7.14% | inactive | inactive | 113 | inactive |  | inactive | inactive |
| Cn1nccc1Nc1nccc(-c2ccn([C@H](CO)c3ccc(Cl)c(F)c3)c(=O)c2)n1 | -22.3% | inactive | inactive | 72.4 | 16.6 µM (active) | 16.6 µM (active) |  |  |
